A short description of assay [1]: NCI Yeast Anticancer Drug Screen. Data for the rad50 strain (AID 155).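 Further: 0% = growth of vehicle-only cultures of the same strain.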 To be noted: S. cerevisiae rad50 strain growth inhibition, hits give high values. The gist of the method: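 Growth of the mutant yeast was measured after compound exposure and referenced to vehicle-treated cultures.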
Assay [2] can be described thus: NCI Yeast Anticancer Drug Screen. Data for the mec2-1 strain (AID 157). As to conditions: S. cerevisiae mec2-1 strain, hits give high values. The gist of the method:
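Test agents were screened against the mec2-1 yeast strain, with defined DNA repair or cell cycle alteration. Growth was scored as inhibition against vehicle-only controls.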

The nature of assay [3]: NCI Yeast Anticancer Drug Screen. Data for the sgs1 mgt1 strain (AID 161).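 Further: 0% = growth of cultures given vehicle only.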 As to conditions: S. cerevisiae sgs1 mgt1 strain, hits give high values. In short, it runs like this:
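Genetically altered yeast, compound exposure, growth inhibition relative to vehicle.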

Assay [4] in a line: NCI Yeast Anticancer Drug Screen. Data for the cln2 rad14 strain (AID 165).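 Further: 0% = growth equal to vehicle treated cultures.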 As to conditions: S. cerevisiae cln2 rad14 strain, hits give high values. In short, it runs like this: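 Growth of compound-exposed yeast (cln2 rad14 genotype) measured and expressed as inhibition relative to vehicle.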
A short description of assay [5]: NCI Yeast Anticancer Drug Screen. Data for the bub3 strain (AID 167). To be noted: S. cerevisiae bub3 mutant strain, hits give high values. The gist of the method: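 Whole-cell yeast assay. The mutant strain was incubated with compounds, and growth inhibition was determined by comparison with vehicle-treated cells.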
Assay [6] in a line: NCI Yeast Anticancer Drug Screen. Data for the mlh1 rad18 strain (AID 175). To be noted: S. cerevisiae mlh1 rad18 strain growth inhibition, hits give high values. In short, it runs like this:
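In this whole-cell yeast screen, a strain with altered DNA damage repair is challenged with compound, and its growth is measured against matched vehicle-treated controls.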

[7] abbreviates: at 5.0 µM (retest, dose inferred, filed as 0.5).
Setting [8] is: at 50.0 µM (retest, dose inferred, filed as 5.0).

Compounds without any hit were thinned out: in the full panel of roughly 79,000, 15% have a hit. Values without a mark were called inactive. The source made the active and inactive calls. No stated cut-off is given here; in the data, active means growth inhibition above about 70%; inactive means the rest.

Regarding `CCCCCCCCCCCCOCC[N+](CCO)(CCO)Cc1ccccc1`, the growth inhibition is 99% (active) in assay [1] (setting [7]); 99% (active) in assay [1] (setting [8]); 99.3% (active) in assay [1] (at 50.0 µM); 100% (active) in assay [2] (setting [7]); 99% (active) in assay [2] (setting [8]); 99.5% (active) in assay [2] (at 50.0 µM). For the same compound, the growth inhibition in assay [3] (setting [7]) was 99% (active); in assay [3] (setting [8]) it was 99% (active); in assay [3] (at 50.0 µM) it was 99.2% (active); in assay [4] (setting [7]), 97% (active); in assay [4] (setting [8]), 99% (active); in assay [4] (at 50.0 µM), 98.4% (active). Moreover, the growth inhibition was 97% (active) in assay [5] (setting [7]); 99% (active) in assay [5] (setting [8]); 99% (active) in assay [5] (at 50.0 µM); 98% (active) in assay [6] (setting [7]); 99% (active) in assay [6] (setting [8]); 99.3% (active) in assay [6] (at 50.0 µM).
Turning to `CC(NC(=O)C(NC(=O)C(NC(=O)C(F)(F)F)C(C)C)C(C)C)C(=O)Oc1c(Cl)c(Cl)c(Cl)c(Cl)c1Cl` (stereo not given), the growth inhibition was 5% in assay [1] (setting [7]); 70% (active) in assay [1] (setting [8]); 59% in assay [1] (at 50.0 µM); 6% in assay [2] (setting [7]); 62% in assay [2] (setting [8]); 86.7% (active) in assay [2] (at 50.0 µM). In addition, the growth inhibition in assay [3] (setting [7]) is 21%; in assay [3] (setting [8]), 80% (active); in assay [3] (at 50.0 µM), 82.9% (active); in assay [4] (setting [7]), 10%; in assay [4] (setting [8]), 68%; in assay [4] (at 50.0 µM), 77.7% (active). Moreover, the growth inhibition in assay [5] (setting [7]) was -20%; in assay [5] (setting [8]) it was 65%; in assay [5] (at 50.0 µM) it was 85.6% (active); in assay [6] (setting [7]) it was 28%; in assay [6] (setting [8]), 83% (active); in assay [6] (at 50.0 µM), 78.7% (active).
In the case of `CCCCNC(=S)N/N=C/c1cccc(C)n1`, the growth inhibition was -3% in assay [1] (setting [7]); 98% (active) in assay [1] (setting [8]); 1.35% in assay [1] (at 50.0 µM); -8% in assay [2] (setting [7]); 98% (active) in assay [2] (setting [8]); 32.5% in assay [2] (at 50.0 µM). Besides, the growth inhibition in assay [3] (setting [7]) was -16%; in assay [3] (setting [8]) it was 98% (active); in assay [3] (at 50.0 µM) it was 59.2%; in assay [4] (setting [7]), -11%; in assay [4] (setting [8]), 99% (active); in assay [4] (at 50.0 µM), 17.4%. For the same compound, the growth inhibition in assay [5] (setting [7]) was -27%; in assay [5] (setting [8]), 97% (active); in assay [5] (at 50.0 µM), 42.5%; in assay [6] (setting [7]) it was 8%; in assay [6] (setting [8]), 99% (active); in assay [6] (at 50.0 µM) it was -11.1%.
Turning to `O/N=C1/CCCC/C1=C\c1ccc(Cl)c(Cl)c1`, the growth inhibition is 5% in assay [1] (setting [7]); 99% (active) in assay [1] (setting [8]); 98.8% (active) in assay [1] (at 50.0 µM); 1% in assay [2] (setting [7]); 99% (active) in assay [2] (setting [8]); 99.3% (active) in assay [2] (at 50.0 µM). For the same compound, the growth inhibition in assay [3] (setting [7]) is 28%; in assay [3] (setting [8]), 100% (active); in assay [3] (at 50.0 µM), 99.2% (active); in assay [4] (setting [7]), -6%; in assay [4] (setting [8]), 99% (active); in assay [4] (at 50.0 µM), 99.2% (active). Further, the growth inhibition in assay [5] (setting [7]) is -3%; in assay [5] (setting [8]), 99% (active); in assay [5] (at 50.0 µM), 99.3% (active); in assay [6] (setting [7]), 11%; in assay [6] (setting [8]), 96% (active); in assay [6] (at 50.0 µM), 99.1% (active).
As for `O=C1CN(CCN2CCOCC2)CC(=O)N2Cc3ccccc3CN12`, the growth inhibition in assay [1] (setting [7]) was 12%; in assay [1] (setting [8]) it was 38%; in assay [1] (at 50.0 µM) it was 61.6%; in assay [2] (setting [7]), 7%; in assay [2] (setting [8]) it was 55%; in assay [2] (at 50.0 µM), 24.1%. Also, the growth inhibition in assay [3] (setting [7]) was 27%; in assay [3] (setting [8]) it was 41%; in assay [3] (at 50.0 µM), 66.5%; in assay [4] (setting [7]), 3%; in assay [4] (setting [8]), 46%; in assay [4] (at 50.0 µM) it was 62.6%. Besides, the growth inhibition in assay [5] (setting [7]) was 6%; in assay [5] (setting [8]), 35%; in assay [5] (at 50.0 µM), 68.5%; in assay [6] (setting [7]), 29%; in assay [6] (setting [8]), 64%; in assay [6] (at 50.0 µM), 44.2%.
With `CC(=O)Nc1ccccc1C(O)(c1ccccc1)c1ccccc1`, the growth inhibition in assay [1] (setting [7]) was -2%; in assay [1] (setting [8]) it was 0%; in assay [1] (at 50.0 µM), 14.4%; in assay [2] (setting [7]), -5%; in assay [2] (setting [8]), -2%; in assay [2] (at 50.0 µM), 35.2%. The growth inhibition is -5% in assay [3] (setting [7]); 1% in assay [3] (setting [8]); 16.4% in assay [3] (at 50.0 µM); 2% in assay [4] (setting [7]); -2% in assay [4] (setting [8]); 9.45% in assay [4] (at 50.0 µM). Also, the growth inhibition in assay [5] (setting [7]) is -2%; in assay [5] (setting [8]), 2%; in assay [5] (at 50.0 µM), 14.7%; in assay [6] (setting [7]), -5%; in assay [6] (setting [8]), 1%; in assay [6] (at 50.0 µM), -31.2%.
As to `O=c1c(SSc2coc3ccccc3c2=O)coc2ccccc12`, the growth inhibition in assay [1] (setting [7]) is 22%; in assay [1] (setting [8]), 99% (active); in assay [1] (at 50.0 µM) it was 94.4% (active); in assay [2] (setting [7]), 27%; in assay [2] (setting [8]), 96% (active); in assay [2] (at 50.0 µM), 96.3% (active). In addition, the growth inhibition in assay [3] (setting [7]) was 27%; in assay [3] (setting [8]), 98% (active); in assay [3] (at 50.0 µM) it was 87.5% (active); in assay [4] (setting [7]), 42%; in assay [4] (setting [8]), 94% (active); in assay [4] (at 50.0 µM) it was 91.3% (active). In addition, the growth inhibition is 13% in assay [5] (setting [7]); 94% (active) in assay [5] (setting [8]); 71.9% (active) in assay [5] (at 50.0 µM); 17% in assay [6] (setting [7]); 97% (active) in assay [6] (setting [8]); 93.5% (active) in assay [6] (at 50.0 µM).
As for `O=C1c2cccc(O)c2C(=O)c2c(O)cc(CO)cc21`, the growth inhibition in assay [1] (setting [7]) was 58%; in assay [1] (setting [8]), 92% (active); in assay [1] (at 50.0 µM) it was 87% (active); in assay [2] (setting [7]), 52%; in assay [2] (setting [8]), 94% (active); in assay [2] (at 50.0 µM) it was 90.3% (active). In addition, the growth inhibition is 61% in assay [3] (setting [7]); 93% (active) in assay [3] (setting [8]); 90.5% (active) in assay [3] (at 50.0 µM); 23% in assay [4] (setting [7]); 81% (active) in assay [4] (setting [8]); 88% (active) in assay [4] (at 50.0 µM). Moreover, the growth inhibition in assay [5] (setting [7]) is 54%; in assay [5] (setting [8]), 91% (active); in assay [5] (at 50.0 µM), 89.4% (active); in assay [6] (setting [7]) it was 82% (active); in assay [6] (setting [8]), 97% (active); in assay [6] (at 50.0 µM), 90.8% (active).
Turning to `ClC1(Cl)C(Cl)(Cl)C12c1ccccc1-c1ccccc12`, the growth inhibition in assay [1] (setting [7]) is 14%; in assay [1] (setting [8]) it was 94% (active); in assay [1] (at 50.0 µM), 98.6% (active); in assay [2] (setting [7]), -26%; in assay [2] (setting [8]), 97% (active); in assay [2] (at 50.0 µM), 98.8% (active). The growth inhibition in assay [3] (setting [7]) was 15%; in assay [3] (setting [8]), 98% (active); in assay [3] (at 50.0 µM) it was 99% (active); in assay [4] (setting [7]), 2%; in assay [4] (setting [8]), 95% (active); in assay [4] (at 50.0 µM) it was 86.8% (active). Besides, the growth inhibition in assay [5] (setting [7]) is 28%; in assay [5] (setting [8]) it was 95% (active); in assay [5] (at 50.0 µM) it was 98% (active); in assay [6] (setting [7]), 29%; in assay [6] (setting [8]), 96% (active); in assay [6] (at 50.0 µM), 98.6% (active).
As to `CCCCC(=O)N/N=C(\C)[C@]1(O)Cc2c(O)c3c(c(O)c2[C@@H](OC2CC(N)C(O)C(C)O2)C1)C(=O)c1c(OC)cccc1C3=O` (stereo not given in full), the growth inhibition in assay [1] (setting [7]) is 64%; in assay [1] (setting [8]), 97% (active); in assay [1] (at 50.0 µM) it was 98.7% (active); in assay [2] (setting [7]), -12%; in assay [2] (setting [8]) it was 97% (active); in assay [2] (at 50.0 µM), 99.2% (active). In addition, the growth inhibition in assay [3] (setting [7]) is 17%; in assay [3] (setting [8]), 97% (active); in assay [3] (at 50.0 µM), 51.5%; in assay [4] (setting [7]), 8%; in assay [4] (setting [8]), 89% (active); in assay [4] (at 50.0 µM), 97.1% (active). Further, the growth inhibition in assay [5] (setting [7]) was 15%; in assay [5] (setting [8]) it was 98% (active); in assay [5] (at 50.0 µM), 98.5% (active); in assay [6] (setting [7]), 17%; in assay [6] (setting [8]), 97% (active); in assay [6] (at 50.0 µM) it was 98.5% (active).

The values above are taken from PubChem BioAssay (NCI).
